PubChem BioAssay (Tox21)
Records with an inconclusive call do not appear. Calls of active or inactive are those of the source. Unless noted, calls follow the shape of the full dose curve.

Tests used:
[1] = qHTS assay to identify small molecule agonists of the vitamin D receptor (VDR) signaling pathway - cell viability counter screen (AID 743224; active = well fitted curve in the direction sought with a large enough effect in the repeat runs; an effect the other way counts as inactive or inconclusive; also: series mostly up to about 63 µM; % is scaled to controls: 0 for no effect and ±100 for the full control effect; nearly all actives have a fitted effect of over 50% in size)
Summary of the method: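 In parallel with the bla FRET readout, cytotoxicity toward VDR-bla cells after 16 h compound exposure was assessed by CellTiter-Glo, with luminescence recorded after a 30 min room-temperature incubation.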

[2] = qHTS assay to identify small molecule antagonists of the vitamin D receptor (VDR) signaling pathway - cell viability counter screen (AID 743225; active = well fitted curve in the direction sought with a large enough effect in the repeat runs; an effect the other way counts as inactive or inconclusive; also: % is scaled to controls: 0 for no effect and ±100 for the full control effect; nearly all actives have a fitted effect of over 50% in size)
Summary of the method: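 Compounds were pinned onto VDR-bla HEK 293T cells together with 1-alpha,25-dihydroxyvitamin D3 at 3 nM final. After 16 h at 37C and 5% CO2 plus the reporter readout, cell viability was measured by CellTiter-Glo luminescence (30 min, room temperature).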

[3] = qHTS assay to identify small molecule agonists of the NFkB signaling pathway (AID 1159509; active = well fitted curve in the direction sought with a large enough effect in the signal ratio in the repeat runs, not every such curve was filed as active; the % refers to the signal ratio; also: series mostly up to about 61 µM; % is scaled to controls: 0 for no effect and ±100 for the full control effect)
Summary of the method: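 Pathway activation was measured in ME-180 cells stably expressing beta-lactamase under NF-kB response element control. Substrate cleavage was read as the 460/530 nm emission shift after 5 hr compound incubation.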

[4] = qHTS assay to identify small molecule agonists of the NFkB signaling pathway - cell viability counter screen (AID 1159515); also: series mostly up to about 61 µM; % is scaled to controls: 0 for no effect and ±100 for the full control effect; nearly all actives have a fitted effect of over 55% in size
Summary of the method: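 Plate 2,000 NFkB-bla ME-180 cells/well; incubate overnight. Add compounds, 5 hr at 37 C. Add FRET substrate, 1.5 hr RT. Add CellTiter-Glo, 30 min RT; read luminescence.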

[5] = qHTS assay to identify small molecule agonists of the endoplasmic reticulum stress response signaling pathway (AID 1159516; active = well fitted activation curve with a large enough effect in the signal ratio in the repeat runs, not every such curve was filed as active; the % refers to the signal ratio; also: % is scaled to controls: 0 for no effect and ±100 for the full control effect)
Summary of the method: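 Beta-lactamase expression from the ER stress response element in HeLa reporter cells is quantified with the LiveBLAzer B/G FRET substrate, read at 405 nm excitation after 2 hr at room temperature, following 5 hr compound treatment at 37 C.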

[6] = qHTS assay to identify small molecule agonists of the endoplasmic reticulum stress response signaling pathway - cell viability counter screen (AID 1159517); also: series mostly up to about 61 µM; % is scaled to controls: 0 for no effect and ±100 for the full control effect; nearly all actives have a fitted effect of over 50% in size
Summary of the method: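 In parallel with the ESRE reporter read, cytotoxicity was scored by CellTiter-Glo luminescence (30 min, room temperature) on HeLa ESRE-bla cells dosed for 5 hr.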

[7] = qHTS assay to identify small molecule antagonists of the retinoid-related orphan receptor gamma (ROR-gamma) signaling pathway - cell viability counter screen (AID 1159520; active = well fitted curve in the direction sought with a large enough effect in the repeat runs; an effect the other way counts as inactive or inconclusive; also: % is scaled to controls: 0 for no effect and ±100 for the full control effect; nearly all actives have a fitted effect of over 50% in size)
Summary of the method: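 Tet-on ROR gamma CHO cells were given compounds for 2 hr, then doxycycline hyclate at 1 uM final, and incubated 16 hr at 37 C. Viability was measured as ATP content by CellTiter-Glo luminescence.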

[8] = biological target: Nuclear receptor ROR-gamma (Homo sapiens) (UniProt P51449); assay: qHTS assay to identify small molecule antagonists of the retinoid-related orphan receptor gamma (ROR-gamma) signaling pathway (AID 1159521; active = well fitted curve in the direction sought with a large enough effect in the repeat runs; an effect the other way counts as inactive or inconclusive)
Summary of the method: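 Test compounds were applied to Tet-on RORγ CHO cells 2 h ahead of doxycycline hyclate (1 uM final). Luciferase reporter activity was quantified by luminescence after 16 h at 37 C and 5% CO2.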

[9] = qHTS assay to identify small molecule agonists of the AP-1 signaling pathway - cell viability counter screen (AID 1159525); also: nearly all actives have a fitted effect of over 55% in size
Summary of the method: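 Same-well cytotoxicity counter screen of the Tox21 10K library in ME-180 cells. The readout is ATP-dependent luminescence after 5 h compound treatment. Data are normalised to DMSO and tetra n-octyl ammonium bromide controls.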

[10] = qHTS assay to identify small molecule agonists of the AP-1 signaling pathway (AID 1159526); also: % is scaled to controls: 0 for no effect and ±100 for the full control effect

CCCc1cc(C(N)=S)ccn1
inactive: Potency [1] | Potency [2] | outcome [3] | outcome [4] | outcome [5] | outcome [6] | outcome [7] | Potency [8] | Potency [9] | outcome [10]

CC(=O)Nc1ccc(S(N)(=O)=O)cc1
inactive: Potency [1] | Potency [2] | outcome [3] | outcome [4] | outcome [5] | outcome [6] | outcome [7] | Potency [8] | Potency [9] | outcome [10]

CC[N+](C)(C)c1cccc(O)c1
inactive: Potency [1] | Potency [2] | outcome [3] | outcome [4] | outcome [5] | outcome [6] | outcome [7] | Potency [8] | Potency [9] | outcome [10]

CC1(C)C(O)C(C)(C)C1O (stereo unspecified)
inactive: Potency [1] | Potency [2] | outcome [3] | outcome [4] | outcome [5] | outcome [6] | outcome [7] | Potency [8] | Potency [9] | outcome [10]

CC(=O)OCC(CCn1cnc2cnc(N)nc21)COC(C)=O
inactive: Potency [1] | Potency [2] | outcome [3] | outcome [4] | outcome [5] | outcome [6] | outcome [7] | Potency [8] | Potency [9] | outcome [10]

CCOC(=O)c1ccc(C)cc1
inactive: Potency [1] | Potency [2] | outcome [3] | outcome [4] | outcome [5] | outcome [6] | outcome [7] | Potency [8] | Potency [9] | outcome [10]

NS(=O)(=O)c1cc(C(=O)NN2C[C@H]3[C@H]4CCC(C4)[C@H]3C2)ccc1Cl
inactive: Potency [1] | Potency [2] | outcome [3] | outcome [4] | outcome [5] | outcome [6] | outcome [7] | Potency [8] | Potency [9] | outcome [10]

CCN1CCC[C@H]1CNC(=O)c1cc(S(N)(=O)=O)ccc1OC
inactive: Potency [1] | Potency [2] | outcome [3] | outcome [4] | outcome [5] | outcome [6] | outcome [7] | Potency [8] | Potency [9] | outcome [10]

NCCc1cnc[nH]1
inactive: Potency [1] | Potency [2] | outcome [3] | outcome [4] | outcome [5] | outcome [6] | outcome [7] | Potency [8] | Potency [9] | outcome [10]

CC(=O)N(CC(O)CO)c1c(I)c(C(=O)NCCO)c(I)c(C(=O)NCC(O)CO)c1I (stereo unspecified)
inactive: Potency [1] | Potency [2] | outcome [3] | outcome [4] | outcome [5] | outcome [6] | outcome [7] | Potency [8] | Potency [9] | outcome [10]

N=c1nc(N2CCCCC2)cc(N)n1O
inactive: Potency [1] | Potency [2] | outcome [3] | outcome [4] | outcome [5] | outcome [6] | outcome [7] | Potency [8] | Potency [9] | outcome [10]

CCCN(CCC)CCc1cccc2c1CC(=O)N2
inactive: Potency [1] | Potency [2] | outcome [3] | outcome [4] | outcome [5] | outcome [6] | outcome [7] | Potency [8] | Potency [9] | outcome [10]

CCn1ccnc1CC1COc2ccccc2O1 (stereo unspecified)
inactive: Potency [1] | Potency [2] | outcome [3] | outcome [4] | outcome [5] | outcome [6] | outcome [7] | Potency [8] | Potency [9] | outcome [10]

Cc1c(NC(C)C)c(=O)n(-c2ccccc2)n1C
inactive: Potency [1] | Potency [2] | outcome [3] | outcome [4] | outcome [5] | outcome [6] | outcome [7] | Potency [8] | Potency [9] | outcome [10]

COc1nc(N)nc2c1ncn2[C@@H]1O[C@H](CO)[C@@H](O)[C@@H]1O
inactive: Potency [1] | Potency [2] | outcome [3] | outcome [4] | outcome [5] | outcome [6] | outcome [7] | Potency [8] | Potency [9] | outcome [10]

CCCCOCCOCCOCCCC
inactive: Potency [1] | Potency [2] | outcome [3] | outcome [4] | outcome [5] | outcome [6] | outcome [7] | Potency [8] | Potency [9] | outcome [10]

COC(=O)c1cc(C(=O)OC)cc(S(=O)(=O)O)c1
inactive: Potency [1] | Potency [2] | outcome [3] | outcome [4] | outcome [5] | outcome [6] | outcome [7] | Potency [8] | Potency [9] | outcome [10]

Cc1nc2c([nH]1)c(=O)n(C)c(=O)n2Cc1ccco1
inactive: Potency [1] | Potency [2] | outcome [3] | outcome [4] | outcome [5] | outcome [6] | outcome [7] | Potency [8] | Potency [9] | outcome [10]

CCCCCCCCCCCC
inactive: Potency [1] | Potency [2] | outcome [3] | outcome [4] | outcome [5] | outcome [6] | outcome [7] | Potency [8] | Potency [9] | outcome [10]

OC1CCCCC1c1ccccc1 (stereo unspecified)
inactive: Potency [1] | Potency [2] | outcome [3] | outcome [4] | outcome [5] | outcome [6] | outcome [7] | Potency [8] | Potency [9] | outcome [10]

Cc1cc2c(cc1S(N)(=O)=O)S(=O)(=O)CCC2
inactive: Potency [1] | Potency [2] | outcome [3] | outcome [4] | outcome [5] | outcome [6] | outcome [7] | Potency [8] | Potency [9] | outcome [10]

CC/C=C\CC/C=C/C(OCC)OCC
inactive: Potency [1] | outcome [3] | outcome [4] | outcome [5] | outcome [6] | outcome [7] | Potency [9] | outcome [10]

CCOC(C)(C)C
inactive: Potency [1] | Potency [2] | outcome [3] | outcome [4] | outcome [5] | outcome [6] | outcome [7] | Potency [8] | Potency [9] | outcome [10]

CC(C)(c1ccc(O)cc1)c1ccc(O)cc1
inactive: Potency [1] | outcome [3] | outcome [4] | outcome [5] | outcome [6] | outcome [7] | Potency [9] | outcome [10]

COC(=O)c1ccc(C)cc1C1=NC(C)(C(C)C)C(=O)N1 (stereo unspecified)
inactive: Potency [1] | Potency [2] | outcome [3] | outcome [4] | outcome [5] | outcome [6] | outcome [7] | Potency [8] | Potency [9] | outcome [10]

COC(C)(C)CCCC(C)CC=O (stereo unspecified)
inactive: Potency [1] | Potency [2] | outcome [3] | outcome [4] | outcome [5] | outcome [6] | outcome [7] | Potency [8] | Potency [9] | outcome [10]

C[N+](C)(C)CCCCCC[N+](C)(C)C
inactive: Potency [1] | Potency [2] | outcome [3] | outcome [4] | outcome [5] | outcome [6] | outcome [7] | Potency [8] | Potency [9] | outcome [10]

CCCCC/C=C\CCC=O
inactive: Potency [1] | Potency [2] | outcome [3] | outcome [4] | outcome [5] | outcome [6] | outcome [7] | Potency [8] | Potency [9] | outcome [10]

CCOC(=O)[C@H](CCc1ccccc1)N[C@@H](C)C(=O)N1[C@H](C(=O)O)C[C@@H]2CCC[C@@H]21
inactive: Potency [2] | outcome [3] | outcome [4] | outcome [5] | outcome [6] | outcome [7] | Potency [8] | Potency [9] | outcome [10]

COC(=O)c1c(Cl)c(Cl)c(C(=O)OC)c(Cl)c1Cl
inactive: Potency [1] | Potency [2] | outcome [3] | outcome [4] | outcome [5] | outcome [6] | outcome [7] | Potency [8] | Potency [9]

Cc1cccn2c(=O)c(-c3nnn[nH]3)cnc12
inactive: Potency [1] | outcome [3] | outcome [4] | outcome [5] | outcome [6] | activity, negative = cytotoxicity [7] 0.0857% [at 19 µM] | viability change, negative = cytotoxic [9] -0.287% [at 15.8 µM] | outcome [10]

COC(=O)CCSCCC(=O)OC
inactive: Potency [1] | outcome [3] | outcome [4] | outcome [5] | outcome [6] | outcome [7] | Potency [9] | outcome [10]

C/C=C(\C)C#N
inactive: Potency [1] | outcome [3] | outcome [4] | outcome [5] | outcome [6] | outcome [7] | Potency [9] | outcome [10]

NC(=O)COCCN1CCN(C(c2ccccc2)c2ccc(Cl)cc2)CC1 (stereo unspecified)
inactive: Potency [1] | outcome [3] | outcome [4] | outcome [5] | outcome [6] | outcome [7] | Potency [9] | outcome [10]

CCCCCCCCCCCCCC=O
inactive: activity change, negative = cytotoxicity [1] -0.0946% [at 5.95 µM] | viability change, negative = cytotoxic [2] 5.28% [at 6.95 µM] | activation [3] -1.29% [at 6.95 µM] | activity, negative = cytotoxic [4] 2.89% [at 6.95 µM] | activation [5] -3.51% [at 6.95 µM] | activity change, negative = cytotoxicity [6] 0.611% [at 6.95 µM] | activity, negative = cytotoxicity [7] 2.5% [at 8.39 µM] | activity change, negative = inhibition [8] 5.08% [at 8.39 µM] | viability change, negative = cytotoxic [9] -4.58% [at 6.97 µM] | activation [10] -1.06% [at 6.97 µM]

O=C(O)COc1nn(Cc2ccccc2)c2ccccc12
inactive: Potency [1] | Potency [2] | outcome [3] | outcome [4] | outcome [5] | outcome [6] | outcome [7] | Potency [8] | Potency [9] | outcome [10]
